Screening data: PubChem, National Center for Advancing Translational Sciences (NCATS)
Sampled rows, rich in hits. Any-hit rate of the full collection: about 7.4%.
Luc counter: Kinase-Glo luciferase inhibition (counter-screen) | Q27757 | Kinase-Glo luciferase, ATP luminescence, 8 min | Potency, µM (series often up to 38.3 µM), most hits filed as inhibitors | hit rate 0.28% among 200,000; further: nearly all actives have a fitted effect of over 60% in size
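Light output from Kinase-Glo luciferase with luciferin and 10 uM ATP in 50 mM imidazole pH 7.2, KCl, MgCl2, Tween 20, BSA; compound pin-delivered, 8-min ambient incubation, then luminescence read.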
NPC1 promoter act: NPC1 promoter activation | Huh7 NPC1 promoter luciferase reporter, 24 h | hit rate 2.4% among 320,000 | Potency, µM (series often up to 9.22 µM), usual class: activators | AID 485313; further: nearly all actives have a fitted effect of over 60% in size
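Luciferase expression driven by the NPC1 promoter was measured in stably transfected Huh7 cells after a 24 h compound incubation, using a luciferase reagent and a luminescence read.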
FLuc modulator: firefly luciferase modulation, counter-screen for miR-21 project. purified FLuc, Km substrates, luminescence inhibition. hit rate 6.9% among 360,000. AID 588342. P08659. Potency, µM (series often up to 57.5 µM), most hits filed as inhibitors; further: nearly all actives have a fitted effect of over 55% in size
Target sequence (P08659 whole entry, looked up): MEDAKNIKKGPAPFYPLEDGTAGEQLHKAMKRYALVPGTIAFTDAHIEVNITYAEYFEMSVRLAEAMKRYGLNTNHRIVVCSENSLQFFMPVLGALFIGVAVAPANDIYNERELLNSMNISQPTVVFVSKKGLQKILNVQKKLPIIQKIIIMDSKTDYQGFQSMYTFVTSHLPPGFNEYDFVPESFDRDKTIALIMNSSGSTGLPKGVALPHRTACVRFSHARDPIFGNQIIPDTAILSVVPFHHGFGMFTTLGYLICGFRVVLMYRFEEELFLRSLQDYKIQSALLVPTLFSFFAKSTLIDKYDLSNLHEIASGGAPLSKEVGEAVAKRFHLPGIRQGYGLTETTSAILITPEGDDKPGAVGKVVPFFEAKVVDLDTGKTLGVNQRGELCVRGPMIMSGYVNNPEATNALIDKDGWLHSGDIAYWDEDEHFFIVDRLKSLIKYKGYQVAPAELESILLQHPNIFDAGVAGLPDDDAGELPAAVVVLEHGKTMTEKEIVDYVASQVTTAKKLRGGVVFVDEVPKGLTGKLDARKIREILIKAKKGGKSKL
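Biochemical qHTS of compounds, final roughly 60 µM downward over six points, against 10 nM purified firefly luciferase using Km concentrations of substrates (10 uM D-luciferin, 10 uM ATP) in Tris acetate pH 7.5 buffer; luminescence output.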
Rab9 prom act: activators of Rab9 promoter. Huh7 Rab9 promoter-luciferase reporter, luminescence, 24 h. Potency, µM (highest dose often 9.22 µM), most hits filed as activators. hit rate 2.8% among 320,000. AID 485297; further: nearly all actives have a fitted effect of over 60% in size
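Luminescence from Amplite-detected luciferase (10 minutes, ambient) reports Rab9 promoter activation. Before that, stable Rab9-luciferase Huh7 cells (1500/well, reduced-serum OP-MEM I plus 10% FBS) were exposed to compound for 24 hours at 37C.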
SMN2 splice enh: SMN2 splice variant enhancement; AID 1458; HEK293 SMN2-luciferase splicing reporter, luminescence, 30-36 h; hit rate 2.8% among 210,000; Potency, µM (top dose mostly 46.1 µM), most hits filed as activators; further: nearly all actives have a fitted effect of over 55% in size
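qHTS luciferase splicing reporter: luminescence rises when SMN2 exon 7 is included in transfected HEK293 cells. Compound exposure lasted 30-36 h at 37C, with 4.5 mM final sodium butyrate as control, followed by a ONE-Glo read.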
ELG1 genotox: inducers of genotoxicity in HEK293T ELG1-luciferase cells; Potency, µM (titrated, usually from 46 µM), most hits filed as activators; hit rate 1.3% among 330,000; HEK293T ELG1-luciferase reporter, luminescence, 16 h; further: nearly all actives have a fitted effect of over 60% in size
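Luminescence read-out: rising ELG1-luciferase signal, reflecting elevated ELG1 protein under genetic stress, flags genotoxic compounds. Cells were treated for 16 hr at 37 °C before ONE-Glo detection.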
Each line names hits and unclear results; the compound was inactive in the other large screens. The call rests on the fitted dose curve; in most records, active means well fitted curve in the direction sought with a large enough effect; inconclusive means small, poorly fitted or top-dose-only effect, or another doubt; inactive means no such curve, though single readings can be large; an effect the other way counts as inactive or inconclusive.

CC1CCCCN1c1nc(-c2ccc(C(C)(C)C)cc2)nc2ccccc12 (stereo not drawn)	FLuc modulator 3.4µM (no result: Luc counter, NPC1 promoter act, Rab9 prom act, ELG1 genotox)
COc1ccc(-c2c(-c3ccc4c(c3)OCO4)noc2C)cn1	FLuc modulator 21.3µM (no result: Luc counter, SMN2 splice enh)
CC(C)COc1ccc(/C(=N/O)c2ccccc2)cc1	FLuc modulator 17µM, ELG1 genotox inconclusive
O=C(N/N=C/c1ccc(F)cc1)c1cc[n+]([O-])cc1	none (no result: Luc counter, SMN2 splice enh)
Cc1ccc(C)c(-c2csc(-c3cccnc3)n2)c1	FLuc modulator inconclusive (no result: Luc counter, SMN2 splice enh)
CC(/C=C/c1ccc(N(C)C)cc1)=N\N=C1\NC(=O)CC(C(=O)Nc2ccccc2)S1 (stereo not drawn)	NPC1 promoter act inconclusive, FLuc modulator 2.4µM, Rab9 prom act inconclusive, SMN2 splice enh 16µM
COc1ccc2cc3cc(C(=O)N4CCCCC4C)oc3nc2c1 (stereo not drawn)	NPC1 promoter act 1.1µM, FLuc modulator 3.4µM, Rab9 prom act 0.45µM, ELG1 genotox 2.3µM (no result: Luc counter, SMN2 splice enh)
Cc1cc(=O)[nH]c(N/N=C/c2cc(C)n(-c3ccccc3)c2C)n1	NPC1 promoter act 3.2µM, FLuc modulator 7.6µM, Rab9 prom act inconclusive, ELG1 genotox 9.2µM (no result: Luc counter, SMN2 splice enh)
CCN(CC)CCCNC(=O)CSc1nc(-c2ccc(F)cc2)cc(C(F)(F)F)n1	none (no result: SMN2 splice enh)
Cc1cccc(C(=O)N=c2sccn2C)c1[N+](=O)[O-]	NPC1 promoter act 2.8µM, FLuc modulator 15µM, Rab9 prom act inconclusive, ELG1 genotox 10µM (no result: Luc counter, SMN2 splice enh)
CCCNC(=O)C1(O)c2cc(Br)ccc2NC(=O)N1c1ccc(Cl)cc1 (stereo not drawn)	none (no result: Luc counter, SMN2 splice enh)
Cc1c(Cl)cccc1NC(=O)CSc1ccc(-c2ccccn2)nn1	none (no result: Luc counter, NPC1 promoter act, Rab9 prom act, SMN2 splice enh, ELG1 genotox)
COc1cccc(-c2c(C(=O)N/N=C(\C)c3cccs3)nnn2-c2nonc2N)c1	none (no result: Luc counter, SMN2 splice enh)
O=C(c1ccccc1Cl)N(Cc1ccco1)c1ccccn1	none (no result: Luc counter, NPC1 promoter act, Rab9 prom act, SMN2 splice enh, ELG1 genotox)
COC(=O)C(Cc1c[nH]c2ccccc12)NC(=O)COc1ccc(Cl)cc1Cl (stereo not drawn)	FLuc modulator inconclusive (no result: Luc counter, NPC1 promoter act, Rab9 prom act, ELG1 genotox)
COc1ccc(C=Nc2c(O)ccc3ccccc23)cc1OC	SMN2 splice enh inconclusive (no result: NPC1 promoter act, FLuc modulator, Rab9 prom act, ELG1 genotox)
COC(=O)C1=C(O)/C(=C\c2sccc2C)N=C1C	FLuc modulator inconclusive
Cc1ccc(-c2nc3cccnc3s2)cc1NS(=O)(=O)c1ccc2c(c1)CCCC2	none
O=C(NC1CCCCC1)c1cc(-c2ccc(Cl)cc2)on1	none (no result: Luc counter, SMN2 splice enh)
Cc1cccc(C(=O)Nc2cccc(C(=O)N/N=C/c3cccc(C)n3)c2)c1	FLuc modulator 16.9µM (no result: Luc counter, SMN2 splice enh)
CCCn1c(C)nc2c(NCCCN3CCCCC3C)nc(C)nc21 (stereo not drawn)	none (no result: NPC1 promoter act, FLuc modulator, Rab9 prom act, ELG1 genotox)
CC1CCN(c2nc(-c3ccncc3)nc3ccccc23)CC1	none
N/C(=N\OC(=O)CCCCCN1C(=O)c2ccccc2C1=O)c1ccccc1	none
Cc1nn(S(=O)(=O)c2ccc(F)cc2)c(C)c1S(=O)(=O)N1CCOCC1	none (no result: Luc counter, SMN2 splice enh)
O=C(CCCN1C(=O)c2cccc3cccc(c23)C1=O)N1CCN(c2ccc(F)cc2)CC1	none (no result: SMN2 splice enh)
CC(C)(C)c1ccc(C(=O)NCCc2csc3nc(-c4ccccc4F)nn23)cc1	FLuc modulator 12µM (no result: Luc counter, NPC1 promoter act, Rab9 prom act, SMN2 splice enh, ELG1 genotox)
O=[N+]([O-])c1cccnc1Oc1ccc(C2SCCS2)cc1	NPC1 promoter act inconclusive, FLuc modulator 21.3µM, Rab9 prom act inconclusive, ELG1 genotox inconclusive (no result: Luc counter, SMN2 splice enh)
Cc1ccc(S(=O)(=O)N2CCN(C(=O)CNC(=O)c3sc4ccccc4c3Cl)CC2)cc1	none (no result: Luc counter, SMN2 splice enh)
CC1CCc2c(sc3nc(SCC(=O)O)n(-c4ccccc4)c(=O)c23)C1 (stereo not drawn)	FLuc modulator 21µM (no result: Luc counter, SMN2 splice enh)
N#C/C(=C\Nc1ccccc1O)c1nc2ccccc2o1	FLuc modulator 19µM
CC(C)=NNc1nc(-c2ccccc2)c(C)s1	FLuc modulator inconclusive
COc1ccc2cc3cc(C(=O)N4CCN(c5ccccn5)CC4)oc3nc2c1	FLuc modulator 19µM (no result: Luc counter, SMN2 splice enh)
C/C(=N\Nc1cc(C)nc(NCc2ccccc2)n1)c1cccc([N+](=O)[O-])c1	FLuc modulator 12µM (no result: Luc counter, SMN2 splice enh)
C=CCNC(=O)c1c(Cl)cnn1-c1ccc(C)cc1	NPC1 promoter act 2µM, FLuc modulator 17µM, Rab9 prom act 3.2µM, ELG1 genotox inconclusive (no result: Luc counter, SMN2 splice enh)
CCc1ccc(NC(=O)C2CCN(S(=O)(=O)c3c(C)noc3/C=C/N(C)C)CC2)cc1	none (no result: Luc counter, SMN2 splice enh)
Cc1ccc(C(=O)Nc2nc(COc3ccccc3)cs2)s1	FLuc modulator 16.9µM (no result: NPC1 promoter act, Rab9 prom act, ELG1 genotox)
O=[N+]([O-])c1cccc(-c2nnc(-c3ccccc3)o2)c1	NPC1 promoter act 2.82µM, FLuc modulator 15.1µM, Rab9 prom act 2.24µM, SMN2 splice enh 20µM, ELG1 genotox inconclusive
CC1CC(C)CN(S(=O)(=O)c2ccc3c(c2)CC(=O)N3)C1 (stereo not drawn)	none (no result: Luc counter, SMN2 splice enh)
C/C(=N\NC(=O)CCCOc1ccc(Cl)cc1C)c1ccc(C)o1	none
CN(C)S(=O)(=O)c1cccc(C(=O)Nc2cc3c(cc2C(=O)O)OCCCO3)c1	FLuc modulator 6µM (no result: Luc counter, SMN2 splice enh)
Cc1ccc(-n2ncc3c(N(C)C)ncnc32)cc1Cl	FLuc modulator 0.76µM (no result: Luc counter, NPC1 promoter act, Rab9 prom act, SMN2 splice enh, ELG1 genotox)
C/C(CC(=O)Nc1ccccn1)=N\NC(=O)c1ccc(C)cc1	none
CCOC(=O)c1cnn(-c2cccc(F)c2)c1C1CCNCC1	none (no result: Luc counter, NPC1 promoter act, Rab9 prom act, ELG1 genotox)
